# Experimental data reported in PubChem BioAssay AID504332 (National Center for Advancing Translational Sciences (NCATS), 2011).
# About 31,000 (8.9%) of roughly 350,000 compounds were called active. Another 15% or so got no clear call; they are omitted. Many of the other results were omitted from the sample, so actives are more common in it than they were. Unmarked numbers belong to inactive results. Calls come from the whole dose curve; as a rule, active = well fitted inhibition curve with a large enough effect; inconclusive = small, poorly fitted or top-dose-only effect; inactive = no such curve, though single readings can be large or run the other way.
# Target: Histone-lysine N-methyltransferase EHMT2 (Homo sapiens) (UniProt Q96KQ7)
# Sequence (Q96KQ7 913-1193 limits assumed): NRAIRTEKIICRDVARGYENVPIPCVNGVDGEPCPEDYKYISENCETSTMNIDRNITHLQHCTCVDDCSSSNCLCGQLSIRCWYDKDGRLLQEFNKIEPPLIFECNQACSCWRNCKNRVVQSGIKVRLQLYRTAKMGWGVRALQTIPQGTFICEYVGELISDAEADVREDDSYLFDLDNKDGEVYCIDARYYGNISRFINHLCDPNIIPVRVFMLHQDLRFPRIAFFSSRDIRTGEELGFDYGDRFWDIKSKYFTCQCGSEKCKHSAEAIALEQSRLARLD
# Assay: qHTS Assay for Inhibitors of Histone Lysine Methyltransferase G9a; note: nearly all actives have a fitted effect of over 75% in size
# Details: G9a H3K9 monomethylation, AlphaScreen, 2 h; series mostly up to 59 µM; activity, negative = inhibition: at the top concentration
# In short: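 G9a (20 nM) was preincubated 15 min with compound, then reacted 2 h at room temperature with 500 nM biotin-H3K9 peptide and 20 µM SAM. Monomethyl-H3K9 detected by AlphaScreen using anti-H3K9me1 antibody.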
# % is set by controls: 0 for no effect and ±100 for the full control effect; potency is the fitted concentration of half-maximal effect.
Structure (SMILES),"activity, negative = inhibition",Potency
Cc1cccn2c(=O)c3cc(C(=O)NC4CCCCC4)sc3nc12,3.36% [at 102 µM],
CCN1N=C(c2ccccc2)CCC1=O,21.7% [at 0.501 µM],
Cc1cc(C)cc(OCC(=O)Nc2c(C(=O)c3ccccc3)oc3ccccc23)c1,-0.593%,
Cc1ccc(S(=O)(=O)N2CCCCC2)cc1C(=O)N1CCN(CCO)CC1,,11.2 µM (active)
COc1ccc(NC(=O)CN(C)C(=O)/C=C/c2cn(Cc3ccccc3)nc2-c2cccnc2)cc1,,7.94 µM (active)
CCOC(=O)C(C)N(c1ccccc1Cl)S(C)(=O)=O (stereo not drawn),25.6% [at 12.7 µM],
CC(C)N(Cc1nnc(-c2ccccc2Br)o1)C(=O)c1cc(Cl)nc2ccccc12,-53.3% [at 12.7 µM],
CC(C)(C)CC(C)(C)NCC(O)COCCOc1ccc(Br)cc1 (stereo not drawn),1.72%,
Cc1ccc(C)c(N2CCN(CCCNC(=O)Nc3ccc(Cl)cc3)CC2)c1,-40.9%,
O=C(COC(=O)Cn1cnc2ccccc2c1=O)NCC12CC3CC(CC(C3)C1)C2,12.2%,
CCc1nnc(SCC(=O)Nc2cc(OC)ccc2OC)nc1CC,5.36%,
COc1ccc2c(C)cc(SCC(=O)NCC3CCCO3)nc2c1 (stereo not drawn),17.7% [at 2.33 µM],
CCc1ccc(NC(=O)c2nn(-c3ccc(C)cc3)c(=O)n(C)c2=O)cc1,-3.54%,
COc1ccc(C2OC(=O)CC2C(=O)NC(C)C)cc1 (stereo not drawn),,28.2 µM (active)
CCC(C)CCN1CCN=C1N(C)C (stereo not drawn),2.04% [at 2.33 µM],
COC(=O)c1c(NC(=O)CCCC(=O)O)sc2c1CCCCC2,23% [at 12.7 µM],
O=C(c1c(F)cccc1Cl)N1CCN(S(=O)(=O)c2ccc3c(c2)OCCCO3)CC1,30.5% [at 102 µM],
CC(C)(C)SCCSC1=CC(=O)CC(c2ccccc2)C1 (stereo not drawn),64.4% [at 102 µM],
COc1cccc(-n2c(=S)[nH]c3c(oc4ccccc43)c2=O)c1,,44.7 µM (active)
CC(NC(=O)c1cccc(S(=O)(=O)N2CCc3ccccc3C2)c1)c1ccco1 (stereo not drawn),5.8%,
CSc1nc(-c2ccccc2Cl)nc2c1Cc1c(CO)cnc(C)c1O2,-46.3%,
Cc1cn(C)c(CC(=O)NCc2ccccc2)c1C(=O)O,0.148%,
Cc1ccc(C)c2[nH]c(=O)c(CCNC(=O)c3cccs3)cc12,2.66% [at 102 µM],
Cc1ccc(OC(=O)c2cncc(Br)c2)c(C)c1,68.2% [at 102 µM],

Structure (SMILES),"activity, negative = inhibition",Potency
CCOc1cc(N2CCOCC2)c(OCC)cc1NC(=O)c1ccc(C)s1,,44.7 µM (active)
O=C(CCNS(=O)(=O)c1cccs1)N1CCN(c2ccc(F)cc2)CC1,0.949%,
COc1ccc2oc(=O)c(C(=O)N3CCN(c4ccccc4F)CC3)cc2c1,21.4% [at 12.7 µM],
COc1ccc2oc(C(=O)N(CC(C)C)C3CCS(=O)(=O)C3)c(C)c2c1 (stereo not drawn),7.64% [at 0.501 µM],
Brc1ccc(OCCn2ccnc2)cc1,-9.05%,
O=C(Nc1ccon1)c1nc[nH]c1C(=O)NCc1ccccc1,4.11% [at 0.501 µM],
CCCCC(CC)CNC(=O)C1CCN(S(=O)(=O)c2cccc3nsnc23)CC1 (stereo not drawn),3.29%,
O=C(Nc1cccc(Br)c1)c1ccc2snnc2c1,6.13% [at 102 µM],
Cc1ccc(-c2csc(NC(=O)c3cnccn3)n2)cc1C,-3.35%,
COc1cc(OC)c(C(=O)OCC(=O)N2CC(=O)Nc3ccccc32)cc1OC,1.9% [at 102 µM],
O=C(NCc1ccc2c(c1)CCN2C(=O)c1ccccc1)c1ccccc1,-2.23%,
Cc1cc(C)c2c3c(sc2n1)C(c1ccccc1)C(C#N)=C(N)O3 (stereo not drawn),,14.1 µM (active)
Cc1ccc(S(=O)(=O)N2CC(O)C[C@H]2C(=O)OCC(=O)Nc2ccc(N3CCOCC3)cc2)cc1C (stereo partly drawn),,50.1 µM (active)
O=C(COc1ccccc1)N1CCc2ccccc2C1,-42.6% [at 102 µM],
CCOC(=O)/C=c1\s/c(=C\c2ccccc2OC)c(=O)n1CC(=O)N1CCOCC1,-18.7% [at 102 µM],
CCOc1ccccc1/C=N/NC(=O)CNC(=O)COc1ccccc1,1.78% [at 102 µM],
CC(C)c1ccc(OCC(=O)N(Cc2ccc(N(C)C)cc2)C2CCS(=O)(=O)C2)cc1 (stereo not drawn),,12.6 µM (active)
Cc1cccc2nc(-c3ccc(Cl)s3)c(Nc3ccc4c(c3)OCCO4)n12,,10 µM (active)
Cc1c(-c2cccc(NC(=O)C(C)(C)C)c2)nc2ncccn12,9.24%,
COc1ccc(OC)c(NC(=O)CSc2nc3ccccc3nc2N2CCCCC2)c1,29.4%,
COc1cc(-c2noc(-c3ccc(N4CCCC4)c([N+](=O)[O-])c3)n2)cc(OC)c1OC,-34%,
Cc1ccc(O)c(NC(=O)c2cc(-c3ccc(F)cc3)no2)c1,,8.91 µM (active)
C/C(Cn1nnc2ccccc21)=N\OC(=O)c1cc(F)c(F)cc1Cl,4.86% [at 102 µM],
CCN(CC(=O)Nc1c(F)cccc1F)C(=O)c1cnc(C)cn1,9.59% [at 2.33 µM],

Structure (SMILES),"activity, negative = inhibition",Potency
Cc1cc(=O)n2[nH]c(-c3cccc(Cl)c3)cc2n1,-10.1% [at 102 µM],
CCc1c(C)sc(NC(=O)C2c3ccccc3Oc3ccccc32)c1C(=O)OC(C)C,-6.06%,
COCCN1C(=O)C(=O)/C(=C(/O)c2ccc(S(=O)(=O)N3CCOCC3)cc2)C1c1ccc(OC)c(OC)c1 (stereo not drawn),-13% [at 102 µM],
NC(=O)CC[C@@H]1NC(=O)[C@H](CO)NC(=O)c2cc([N+](=O)[O-])cc(I)c2NCC[C@@H](C(N)=O)NC1=O,,10 µM (active)
CN(Cc1ccccc1)C(=O)c1cc2c(=O)n(C)c3ccccc3c2s1,0.227%,
COc1ccc(C(=O)N2CCC(c3nc4ccccc4o3)CC2)cc1,-3.19%,
N#Cc1ccccc1S(=O)(=O)N1CCN(Cc2c(O)ccc3ccccc23)CC1,-0.103% [at 2.33 µM],
Cc1ccc(S(=O)(=O)N2CCCCC2)cc1NC(=O)c1cccnc1,-32.3% [at 102 µM],
O=C(Cc1ccccc1)NNS(=O)(=O)c1ccc([N+](=O)[O-])cc1,-66.7%,
O=C(CCc1nc(-c2ccccc2)no1)Nc1cccc(C(=O)NC2CC2)c1,-5.9% [at 12.7 µM],
Cc1nc(CN(C)C(=O)CC2C(=O)NCCN2Cc2ccc(F)cc2)cs1 (stereo not drawn),,44.7 µM (active)
COCc1[nH][nH]c(=O)c1C=Nc1ccc(F)cc1F,,20 µM (active)
COc1ccc(NC(=S)Nc2ccc(S(N)(=O)=O)cc2)c(C)c1,-45.2% [at 102 µM],
O=C(COC(=O)c1ccccc1SCC(=O)N1CCCC1)Nc1ccccc1OC(F)F,13.9% [at 0.501 µM],
COc1cccc(NC(=O)CC2C(=O)NCCN2C(=S)Nc2ccc(F)cc2)c1 (stereo not drawn),-29.9% [at 102 µM],
Cc1nc2ccccc2c(C)c1C(=O)c1ccc(F)cc1,,50.1 µM (active)
CCCN(C(=O)c1nc2nccc(C)n2n1)c1c(N)n(Cc2ccccc2)c(=O)[nH]c1=O,3.83% [at 12.7 µM],
Cc1cccc(C(=O)OCC(=O)Nc2ccc(F)cc2)c1,-7.9% [at 102 µM],
COc1ccc(OC)c(/C=C/C(=O)c2ccc3c(c2)OCO3)c1,13.7% [at 12.7 µM],
O=C(CCNC(=O)c1ccc(Br)cc1)NCCCc1ccccc1,6.39% [at 102 µM],
O=C(Nc1cc(Cl)cc(Cl)c1)c1ccc2c(c1)N(Cc1cccc(Cl)c1)C(=O)c1ccccc1S2=O (stereo not drawn),6.71%,
O=C(CC1Nc2ccccc2NC1=O)Nc1ccccc1NC(=O)CC1Nc2ccccc2NC1=O (stereo not drawn),-46.1% [at 102 µM],
Cc1cc(C)c(S(=O)(=O)N2CCC(C(=O)OCc3c(C)noc3C)CC2)c(C)c1,5.16%,
c1ccc(-n2ncc(-c3nn[nH]n3)n2)cc1,,50.1 µM (active)

Structure (SMILES),"activity, negative = inhibition",Potency
CCC1CCCCN1C(=O)Cn1c(=O)n(CCCCCC(=O)NCc2ccccc2)c(=O)c2sccc21 (stereo not drawn),-0.514%,
COc1ccc([N+](=O)[O-])cc1-c1nc2ccccc2nc1-c1ccccc1,7.8% [at 0.501 µM],
O=C1c2cccc3cccc(c23)C(=O)N1c1cccc(O)c1,21.1% [at 2.33 µM],
CCC(=C/c1sc2ccc3ccccc3c2[n+]1C)/C=C1\Sc2ccc3ccccc3c2N1C,,3.16 µM (active)
CC(=O)N1CCCc2cc(S(=O)(=O)N3CCC(C(=O)NC4CCCCC4)CC3)ccc21,14.6%,
COc1cc2cc(CN(CCN3CCCC3)C(=O)Nc3ccccc3Cl)c(=O)[nH]c2cc1OC,,50.1 µM (active)
CCC(CC)c1nnc(NC(=O)C2=COCCO2)s1,,39.8 µM (active)
COc1ccc(-c2nnc(SC(=O)N3c4ccccc4Sc4ccccc43)o2)cc1,,17.8 µM (active)
CN(CCO)S(=O)(=O)c1ccc2c(c1)C(=O)c1cc(S(=O)(=O)N(C)CCO)ccc1-2,6.15% [at 0.501 µM],
CCCN1CCc2nc(N3CCN(C)CC3)ncc2C1,52.1%,
COc1cc(OC)c(NC(=O)N2CC3CCCN3c3ccccc32)cc1Cl (stereo not drawn),,8.91 µM (active)
COc1ccc(Cl)cc1C(=O)NCC#N,-0.132% [at 12.7 µM],
CCCCOc1ccc(C(C)(O)CCN2CCOCC2)cc1 (stereo not drawn),-4.38% [at 102 µM],
Cc1ccc(F)cc1NC(=O)CCSc1nc(-c2ccco2)cc(C(F)(F)F)n1,-7.82%,
COc1ccc(C(CNC(=O)c2ccc(S(=O)(=O)Nc3ccccc3C)cc2)N2CCOCC2)cc1 (stereo not drawn),19% [at 2.33 µM],
Cc1ccc(S(=O)(=O)N2CCC(C(=O)NCCC3=CCCCC3)CC2)cc1C,15.2% [at 0.501 µM],
COc1ccccc1-c1nc(N2CCN(C)CC2)c2ccccc2n1,0.0472% [at 0.501 µM],
CC(OC(=O)c1ccc2ccccc2n1)C(=O)c1ccccc1 (stereo not drawn),27.2% [at 102 µM],
CCn1nc(NC(=O)c2ccco2)c2cc3ccc(C)cc3nc21,,50.1 µM (active)
Cc1ccc(-c2cc(C(=O)NC3CCN(Cc4ccccc4)CC3)c3ccccc3n2)cc1,20.7%,
O=C(NCCCc1ccccc1)C1CCC(=O)N(CCc2ccc(Cl)cc2)C1 (stereo not drawn),-2.97% [at 12.7 µM],
